This is an account of results in PubChem BioAssay (EPA / NIEHS).

Calls of active or inactive are those of the source. Rule for the calls: active = hit-call score of the fitted dose curve at least 0.9, where 1 is the maximum; inconclusive = response in the unintended direction; inactive = score below 0.9.

Estrogen receptor beta (Homo sapiens), sequence (Q92731 whole entry, looked up, the tested form may be a part): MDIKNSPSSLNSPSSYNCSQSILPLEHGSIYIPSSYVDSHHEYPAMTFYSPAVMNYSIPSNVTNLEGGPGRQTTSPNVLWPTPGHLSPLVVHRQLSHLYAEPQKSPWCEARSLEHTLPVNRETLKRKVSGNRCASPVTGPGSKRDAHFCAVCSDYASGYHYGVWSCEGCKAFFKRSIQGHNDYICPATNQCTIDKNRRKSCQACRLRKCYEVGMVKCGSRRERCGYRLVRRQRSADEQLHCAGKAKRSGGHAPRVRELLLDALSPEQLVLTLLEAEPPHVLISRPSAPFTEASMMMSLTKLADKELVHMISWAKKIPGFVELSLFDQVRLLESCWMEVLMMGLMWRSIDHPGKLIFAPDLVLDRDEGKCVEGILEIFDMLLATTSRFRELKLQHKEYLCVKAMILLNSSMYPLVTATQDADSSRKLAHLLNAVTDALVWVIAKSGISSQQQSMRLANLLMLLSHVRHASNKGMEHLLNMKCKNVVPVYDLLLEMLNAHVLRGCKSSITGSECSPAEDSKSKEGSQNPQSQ

The assay concerns the target Estrogen receptor beta (Homo sapiens) (UniProt Q92731). The experiment in a line: OT_ER_ERbERb_1440: Odyssey Thera (OT) 24-hour HEK293T Protein-Complementation Assay for Estrogen Receptor-beta/-beta Homodimer (AID 2283380).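 Note: scored as signal increase over DMSO baseline for both agonists and antagonists.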 In outline: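 Fluorescence increase, nuclear for agonists or whole-cell for antagonists, relative to DMSO vehicle, quantified by laser scanning cytometer after fixation and Draq5 staining. Readout from 24 h treatment of HEK293T cells carrying complementation-paired ER beta LBD (aa 310-547).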
For the compound `N#Cc1c(Cl)cccc1Cl`, the compound was called inactive.
The same measure, in the same setting: the value for `Cn1c(-c2ccccc2)cc(-c2ccccc2)[n+]1C` was “inactive”; that for `CCSC(=O)N1CCCCCC1` was “inactive”; that for `C=CCOC(=O)C(C)(C)OC(=O)c1cc(-n2c(=O)cc(C(F)(F)F)n(C)c2=O)ccc1Cl` was “inactive”.
The same measure, in the same setting: with `Nc1cnn(-c2ccccc2)c(=O)c1Cl` the entry was “inactive”; with `CC(C)Nc1nc(Cl)nc(NC(C)C)n1`, “inactive”.
One may read the AC50 as the concentration giving half of the maximal activity seen. Take `CCN(CC)c1nc(C)cc(OP(=S)(OC)OC)n1`: the AC50 was 50 µM (active).
As to `CCOc1nc(C(Cl)(Cl)Cl)ns1`, the call was inactive.
The same measure, in the same setting: the value for `CCNP(=S)(OC)O/C(C)=C/C(=O)OC(C)C` (configuration not stated) was “inactive”; that for `Cc1ccc(N=CN(C)C=Nc2ccc(C)cc2C)c(C)c1` was “inactive”.
The same measure, in the same setting: with `CC1(C)CON(Cc2ccccc2Cl)C1=O` the entry was “inactive”; with `CC(C)Oc1cccc(NC(=O)c2ccccc2C(F)(F)F)c1`, “inactive”; with `O=C(Nc1ccccc1-c1ccc(Cl)cc1)c1cccnc1Cl`, “inactive”.
Same read-out and setting: with `C=C(C)CN(CC)c1c([N+](=O)[O-])cc(C(F)(F)F)cc1[N+](=O)[O-]` the entry was “inactive”; with `CC1(C)C(C=C(Cl)Cl)C1C(=O)OC(C#N)c1cccc(Oc2ccccc2)c1` (configuration not stated), “inactive”; with `COC(=O)NS(=O)(=O)c1ccc(N)cc1`, “inactive”.
`CNC(=O)N(C)c1nnc(C(C)(C)C)s1`: the compound was called inactive.
In the case of `O=C1C2CC=CCC2C(=O)N1SC(Cl)(Cl)Cl` (configuration not stated), the outcome was inactive.
With `CC(C)(C)C(=O)C(Oc1ccc(Cl)cc1)n1cncn1` (configuration not stated), the call was inactive.
Same read-out and setting: with `COP(=O)(OC)O/C(C)=C/C(=O)N(C)C` the entry was “inactive”; with `CN/C(=N\[N+](=O)[O-])NCc1cnc(Cl)s1`, “inactive”.
Still for that read-out and setting: the value for `Clc1nc(Cl)nc(Nc2ccccc2Cl)n1` was “inactive”.
